Records with an inconclusive call do not appear. A call without a number means that no potency is given here. Activity calls are given as the source filed them. Calls come from the whole dose curve.

We go through 40 compounds from PubChem BioAssay (NCATS).

This assay deals with Nucleoprotein (Lymphocytic choriomeningitis virus (strain Armstrong)) (UniProt P09992). Nature of the assay: qHTS for Inhibitors of the Functional Ribonucleoprotein Complex (vRNP) of Lymphocytic Choriomeningitis Arenaviruses (LCMV): LCMV Primary Screen - GLuc reporter signal (AID 1347086). Note: nearly all actives have a fitted effect of over 70% in size. Conditions: LCMV minigenome vRNP cell assay, Gaussia luciferase reporter; series mostly up to 57.5 µM.
Chain of Nucleoprotein (Lymphocytic choriomeningitis virus (strain Armstrong)) (P09992 whole entry, looked up): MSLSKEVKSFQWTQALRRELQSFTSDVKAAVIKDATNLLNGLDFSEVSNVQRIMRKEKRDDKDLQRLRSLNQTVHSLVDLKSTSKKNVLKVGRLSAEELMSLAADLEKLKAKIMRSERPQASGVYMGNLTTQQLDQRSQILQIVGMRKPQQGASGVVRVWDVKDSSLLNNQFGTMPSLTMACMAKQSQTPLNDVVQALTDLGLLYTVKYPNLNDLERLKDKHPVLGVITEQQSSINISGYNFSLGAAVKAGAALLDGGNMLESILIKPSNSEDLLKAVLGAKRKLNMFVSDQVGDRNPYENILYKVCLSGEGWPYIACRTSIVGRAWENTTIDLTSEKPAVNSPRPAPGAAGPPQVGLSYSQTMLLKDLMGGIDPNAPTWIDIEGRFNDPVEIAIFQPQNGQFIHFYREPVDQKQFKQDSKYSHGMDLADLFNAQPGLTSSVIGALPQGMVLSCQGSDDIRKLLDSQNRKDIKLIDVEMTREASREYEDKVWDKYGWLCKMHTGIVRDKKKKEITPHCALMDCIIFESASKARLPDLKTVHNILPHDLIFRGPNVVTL
Take `Oc1ccc(C=Cc2cc(O)cc(O)c2)cc1`: the Potency result is “inactive”.

On to `C=C(C)[C@@H]1CCC2=CC(=O)C[C@@H](C)[C@]2(C)C1`, for which the Potency entry was “inactive”.

In the case of `CC(=O)C1CCC2C3CCC4=CC(=O)C=CC4(C)C3C(=O)CC12C` (stereo not given), the Potency entry is “inactive”.

Turning to `C=C1CCC(OC(C)=O)C2(C)CCC3C(C)C(=O)OC3C12O` (stereo not given), the Potency result is “inactive”.

Regarding `COc1c2c(cc(O)c1C(C)=O)OC(C)(C)C=C2`, the Potency result was “inactive”.

As to `COc1c2ccoc2nc2c(OC)c(O[C@@H]3O[C@H](C)[C@@H](O)[C@@H](O)[C@H]3O)ccc12`, the Potency result was “inactive”.

With `CC1(C)O[C@@H]1COc1c2ccoc2cc2oc(=O)ccc12`, the Potency result is “inactive”.

Turning to `C/C=C/c1ccc2oc(-c3ccc(O)cc3)c(C)c2c1`, the Potency entry was “inactive”.

On to `CCOC(=O)[C@H]1O[C@H]1C(=O)N[C@@H](CC(C)C)C(=O)NCCC(C)C`, for which the Potency entry was “inactive”.

Consider `C=C(CC[C@]12OC(C(=O)O)C(O)(C(=O)O)C(C(=O)O)(O1)C(OC(=O)/C=C/[C@@H](C)C[C@@H](C)CC)C2O)[C@@H](OC(C)=O)[C@H](C)Cc1ccccc1` (stereo not given in full), for which the Potency entry was “inactive”.

`CC12CCC(=O)C=C1C(F)CC1C2C(O)CC2(C)C1CCC2(O)C(=O)CO` (stereo not given): the Potency entry was “inactive”.

Consider `COc1cc2c(cc1O)CC[n+]1cc3c(OC)c(OC)ccc3cc1-2`, for which the Potency result was “inactive”.

In the case of `CC(Cc1c[nH]c2ccccc12)C(=O)O` (stereo not given), the Potency entry is “inactive”.

Consider `CCCCC/C=C\C=C\C(=O)OCC`, for which the Potency result is “inactive”.

Consider `CC[C@H](C)/C=C(C)/C=C/C(=O)Cc1cc(O)c(C)c(O)c1C=O`, for which the Potency entry was “inactive”.

As for `CCOC(=O)Cc1ccccc1`, the Potency entry is “inactive”.

`CC(C)=CCC/C(C)=C/COC=O`: the Potency entry is “inactive”.

In the case of `COc1cc(C)c(C(=O)Oc2cc(C)c(C(=O)O)c(O)c2C)c(O)c1C`, the Potency entry is “inactive”.

With `O=C(Oc1ccccc1)c1ccccc1C(=O)Oc1ccccc1`, the Potency result was “inactive”.

On to `CC(=O)CCc1ccc(O)cc1`, for which the Potency entry is “inactive”.

For the compound `CC(C)=CCCC(C)C=O` (stereo not given), the Potency entry was “inactive”.

Take `O=C(/C=C/c1ccc(O)c(O)c1)c1ccc(O)cc1O`: the Potency result was “inactive”.

With `Cc1c(O)c2c(c(C(=O)/C=C/c3ccccc3)c1O)OC(C)(C)C=C2`, the Potency entry is “inactive”.

Turning to `C=CC(C)(CCC=C(C)C)OC(=O)CC` (stereo not given), the Potency result is “inactive”.

As to `O=C(O)C=C(Br)Br`, the Potency entry was “inactive”.

On to `CCc1cc(C(C)=NOCc2ccc(C3CCCCC3)c(C(F)(F)F)c2)ccc1CN1CC(C(=O)O)C1`, for which the Potency entry is “inactive”.

With `CCC(C)C(=O)OCCc1ccccc1` (stereo not given), the Potency entry is “inactive”.

Take `C[C@@H]1C(=O)CC2C(C)(C)CCC[C@]2(C)[C@@]1(O)CCc1ccoc1` (stereo not given in full): the Potency entry is “inactive”.

Take `N[C@H](CSSC[C@@H](N)C(=O)O)C(=O)O`: the Potency entry was “inactive”.

In the case of `O=C(O)CC(=O)Nc1ccccc1C(=O)O`, the Potency entry is “inactive”.

As for `C[C@@H]1CC[C@]2(C(=O)O[C@@H]3O[C@H](CO)[C@@H](O)[C@H](O)[C@H]3O)CC[C@]3(C)C(=CCC4[C@@]5(C)CC[C@H](O[C@@H]6OC[C@H](O)[C@H](O[C@@H]7O[C@H](CO)[C@@H](O)[C@H](O)[C@H]7O)[C@H]6O)C(C)(C)C5CC[C@]43C)C2[C@]1(C)O` (stereo not given in full), the Potency result was “inactive”.

For the compound `COc1c2c(nc3occc13)C(CC=C(C)C)(OC)C(O)CC2` (stereo not given), the Potency result was “inactive”.

As for `C=CC(C)=CCC=C(C)C`, the Potency entry is “inactive”.

With `CCCCCCCCCCCCCC/C(C(=O)O)=C(\C)C(=O)O`, the Potency result is “inactive”.

With `C/C=C(/C)C(=O)O[C@@H]1c2c(ccc3ccc(=O)oc23)O[C@@H]1C(C)(C)OC(C)=O`, the Potency entry was “inactive”.

Regarding `CC1(C)[C@H](O[C@H]2O[C@H](C(=O)O)[C@@H](O)[C@H](O)[C@H]2O[C@@H]2O[C@H](C(=O)O)[C@@H](O)[C@H](O)[C@H]2O)CC[C@@]2(C)[C@H]1CC[C@]1(C)[C@H]2C(=O)C=C2[C@H]3C[C@@](C)(C(=O)O)CC[C@]3(C)CC[C@]21C`, the Potency result is “inactive”.

For the compound `Cc1cc2c(c(C)c1CCO)C(=O)[C@H](C)C2`, the Potency result is “inactive”.

For `CC1=CC(C/C(C)=C/COc2ccc3ccc(=O)oc3c2)OC1=O` (stereo not given), the Potency entry was “inactive”.

`CN1c2c(nc(N)[nH]c2=O)NCC1CNc1ccc(C(=O)NC(CCC(=O)O)C(=O)O)cc1` (stereo not given): the Potency result was “inactive”.

`CCN1CCN(C(=O)N[C@H](C(=O)N[C@@H]2C(=O)N3C(C(=O)O)=C(CSc4nnnn4C)CS[C@@H]23)c2ccc(O)cc2)C(=O)C1=O`: the Potency result is “inactive”.
